# PubChem BioAssay (EPA / NIEHS)
# “And” between values parts separate entries of the source, which are not always exact repeats. Equal entries are not always repeated. Inconclusive results are not listed. Some compounds were tested as several samples or in several runs, with calls that do not always agree. The source made the active and inactive calls. How the source made its calls, unless noted: active means hit-call score of the fitted dose curve at least 0.9, where 1 is the maximum; inconclusive means response in the unintended direction; inactive means score below 0.9.
# What was measured:
# [1] = target: frog Thyroid hormone Receptor alpha (TRa), thra-a (gene 397942) (UniProt P15204); assay: ATG_frTRa_XSP2: Attagene TRANS-FACTORIAL Multi-Species (XSP2) HepG2 Assay for frog Thyroid hormone Receptor alpha (TRa) (AID 2283839);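 on AC50: AC50 reflects induction of frog TRa-driven reporter mRNA above DMSO baseline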
# Outline: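 Read-out: fluorescent reporter-transcript fragments resolved by capillary electrophoresis after RT-PCR and HpaI cut. Human HepG2 liver cells carry a transfected frog TRα-Gal4 chimera driving a UAS reporter; 24 h exposure, DMSO baseline, positive-direction fit.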
# [2] = CEETOX_H295R_11DCORT_noMTC: CeeTox H295R High-throughput Steroidogenesis Assay for 11-Deoxycortisol (11DCORT), maximum tolerated concentration (MTC) filtered results only (AID 2283911; active means hit-call score of the fitted dose curve at least 0.9, where 1 is the maximum; inactive means score below 0.9); conditions: actives raise or lower the signal
# Outline: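 H295R, OECD 456-based; 10 uM forskolin 48 h → compound (0.1% DMSO) 48 h → medium extracted, 11DCORT by LC-MS/MS. Gain/loss vs DMSO control, all concentrations kept regardless of MTT viability.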
# [3] = CEETOX_H295R_OHPREG_noMTC: CeeTox H295R High-throughput Steroidogenesis Assay for OH-Pregnenolone (OHPREG), maximum tolerated concentration (MTC) filtered results only (AID 2283912; active means hit-call score of the fitted dose curve at least 0.9, where 1 is the maximum; inactive means score below 0.9); conditions: actives raise or lower the signal
# Outline: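 Readout is HPLC-MS/MS quantification of 17alpha-hydroxypregnenolone released by forskolin-stimulated H295R cells over 48 h of chemical exposure, DMSO as baseline.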
# [4] = CEETOX_H295R_OHPROG_noMTC: CeeTox H295R High-throughput Steroidogenesis Assay for OH-Progesterone (OHPROG), maximum tolerated concentration (MTC) filtered results only (AID 2283914; active means hit-call score of the fitted dose curve at least 0.9, where 1 is the maximum; inactive means score below 0.9); conditions: actives raise or lower the signal
# Outline: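 Analysis uses all tested concentrations, without maximum-tolerated-concentration screening by MTT. H295R cells, forskolin-primed (10 uM, 48 h), receive chemical for 48 h; hormone in medium measured by HPLC-MS/MS, with bidirectional curve fitting against DMSO.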
# [5] = CEETOX_H295R_CORTISOL_noMTC: CeeTox H295R High-throughput Steroidogenesis Assay for Cortisol, maximum tolerated concentration (MTC) filtered results only (AID 2283916; active means hit-call score of the fitted dose curve at least 0.9, where 1 is the maximum; inactive means score below 0.9); conditions: actives raise or lower the signal
# Protocol: CEETOX_H295R is a cell-based, multiplexed-readout assay that uses H295R, a human adrenal gland cell line, with measurements taken at 48 hours after chemical dosing in a 96-well plate.CEETOX_H295R_CORTISOL_noMTC is one of 12 assay component(s) measured or calculated from the CEETOX_H295R assay (11 hormones and 1 viability assay). It is designed to make measurements of hormone induction, a form of inducible reporter, as detected with absorbance signals by HPLC-MS-MS technology. The concentrations for these components have not been pre-filtered for the maximum tolerated concentration (MTC) based on the MTT assay (_noMTC).Data from the assay component CEETOX_H295R_CORTISOL_noMTC was analyzed into 1 assay endpoint. This assay endpoint, CEETOX_H295R_CORTISOL_noMTC, was analyzed with bidirectional fitting relative to DMSO as the negative control and baseline of activity. […]
# Cell culture and media preparation procedures were conducted in accordance with OECD Test No. 456 guidelines, with minor modifications. […] For steroid quantification, media samples were shipped to OpAns, LLC (Durham, NC) on dry ice, and samples were thawed to room temperature prior to liquid-liquid extraction. […] Steroid hormones were separated by HPLC, eluted using a reverse phase C18 gradient with electrospray positive ionization, followed by quantification by tandem mass spectrometry (MS/MS). […]
# [6] = target: human Thyroid hormone Receptor beta (TRb), THRB (gene 7068) (UniProt P10828); assay: ATG_hTRb_XSP2: Attagene TRANS-FACTORIAL Multi-Species (XSP2) HepG2 Assay for human Thyroid hormone Receptor beta (TRb) (AID 2283840);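 further: actives raise reporter mRNA so potency reflects agonist-like gain of signal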
# Protocol: (§1) ATG_XSP2_multi-species_TRANS is a cell-based, multiplexed assay created by modifying the existing Attagene TRANS-FACTORIAL system to include a panel of nuclear receptors from some or all the following species: human (Homo sapiens), mouse (Mus musculus), frog (Xenopus laevis), zebrafish (Danio rerio), chicken (Gallus gallus), and turtle (Chrysemys picta). The ECOTOX-FACTORIAL format uses HepG2, a human liver cell line, with measurements taken at 24 hours after chemical dosing in a 24-well plate. Xsp2 included 3 nM 6-alpha-fluorotestosterone and 1.5 nM norgestrel to stimulate the androgen receptor.ATG_hTRb_XSP2 is one of 29 assay components measured or calculated from the ATG_XSP2_multi-species_TRANS assay. It is designed to make measurements of mRNA induction, a form of inducible reporter, as detected with fluorescence intensity signals by Reverse transcription polymerase chain reaction (RT-PCR) and Capillary electrophoresis technology.The assay endpoint ATG_hTRb_XSP2 was analyzed in the positive analysis fitting direction relative to DMSO as the negative control and baseline of activity. Using a type of inducible reporter, measures of mRNA for gain-of-signal activity can be used to understand the reporter gene at the transcription factor-level as they relate to the gene TR. Furthermore, this assay endpoint can be referred to as a primary readout, because this assay has produced multiple assay endpoints where this one serves a reporter gene function. To generalize the intended target to other relatable targets, this assay endpoint is annotated to the nuclear receptor intended target family, where the subfamily is non-steroidal.
# Human liver HepG2 cells are transiently transfected with multiple reporter transcription units (MRTUs) in 6-well plates using FuGene 6 reagent (Roche; 3 ml FuGene/1 mg DNA). The MRTU constructs are regulated by a cis-regulating element (promoter). […] A major difference between the CIS and TRANS system is that in CIS activities of endogenous TFs are measured, whereas the TRANS assay evaluates changes in activities of exogenous, chimeric NR-Gal4 proteins. […] At the end of 24 hour incubation, total RNA was isolated using TriZol reagent (Invitrogen). The isolated RNA is then reverse-transcribed using oligo(dT) primer and Mo-MLV reverse transcriptase (Invitrogen) with DNAse I (Ambion) treatment for 30 min. […] The fragments were purified using Qiaquick PCR columns (Qiagen), analyzed on an ABI 3130xL genetic analyzer (Applied Biosystems) with peak positions identified by using a set of X-rhodamine (ROX)-labeled MapMarker1000 molecular weight standards (BioVentures). […]
# [7] = test system: Sodium/Iodide Symporter (NIS), SLC5A5 (gene 6528); assay: CPHEA_Stoker_NIS_Inhibition_RAIU: CPHEA's Radioactive Iodide Uptake (RAIU) Assay for Sodium/Iodide Symporter (NIS) Inhibition, Stoker and Laws Labs (AID 2283841)
# Outline: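 hNIS-HEK293T-EPA cells incubated 2 h at room temperature with compound (0.001–100 uM, 0.5% DMSO) and 329 pM final 125I in HBSS/10 mM HEPES, pH 7.4. Intracellular 125I counted; normalised to DMSO maximal uptake, triplicate, three biological replicates.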
# [8] = CPHEA_Stoker_NIS_Cytotoxicity: Cytotoxicity Assessment for CPHEA's Radioactive Iodide Uptake (RAIU) Assay for Sodium/Iodide Symporter (NIS) Inhibition, Stoker and Laws Labs (AID 2283897);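 on AC50: active means loss of ATP signal versus DMSO meaning cytotoxicity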
# Outline: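 hNIS-HEK293T-EPA cells, human NIS expressed in HEK293T, treated 2 h with chemicals (0.001–100 uM, 0.5% final DMSO). ATP content read by CellTiter-Glo luminescence; loss of signal analysed relative to DMSO.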
# [9] = ATG_XTT_Cytotoxicity_XSP2: Cytotoxicity Assessment in the Attagene TRANS-FACTORIAL Multi-Species (XSP2) HepG2 Assay (AID 2283837)
# Outline: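 XTT-based cell number read-out in human HepG2 liver cells carrying transfected reporter units, measured 24 h after chemical dosing. Activity is signal loss versus DMSO baseline.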
# [10] = target: human Thyroid hormone Receptor alpha (TRa), THRA (gene 7067) (UniProt P10827); assay: ATG_hTRa_XSP2: Attagene TRANS-FACTORIAL Multi-Species (XSP2) HepG2 Assay for human Thyroid hormone Receptor alpha (TRa) (AID 2283838)
# Protocol: as §1, with “receptor.ATG_hTRa_XSP2” for “receptor.ATG_hTRb_XSP2”, “ATG_hTRa_XSP2” for “ATG_hTRb_XSP2”, “Using a type of inducible reporter, measures of mRNA for gain-of-signal activity can be used to understand the reporter gene at the transcription factor-level as they relate to the gene TR.” left out, “To generalize the intended target to other relatable targets, this assay endpoint is annotated to the nuclear receptor intended target family, where the subfamily is non-steroidal.” left out
# Sequence of frog Thyroid hormone Receptor alpha (TRa), thra-a (gene 397942) (P15204 whole entry, looked up, the tested form may be a part): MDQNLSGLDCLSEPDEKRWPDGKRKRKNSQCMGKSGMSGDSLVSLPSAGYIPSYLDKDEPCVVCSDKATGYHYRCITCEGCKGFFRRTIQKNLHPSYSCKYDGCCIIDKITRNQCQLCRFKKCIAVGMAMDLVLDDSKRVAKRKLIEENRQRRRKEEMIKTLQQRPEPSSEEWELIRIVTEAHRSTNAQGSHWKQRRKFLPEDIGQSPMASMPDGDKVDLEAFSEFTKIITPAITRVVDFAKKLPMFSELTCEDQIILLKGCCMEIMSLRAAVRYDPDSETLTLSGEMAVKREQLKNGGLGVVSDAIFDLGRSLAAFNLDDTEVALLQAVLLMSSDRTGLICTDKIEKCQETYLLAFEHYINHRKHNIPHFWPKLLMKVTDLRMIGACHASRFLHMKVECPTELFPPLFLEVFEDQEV
# Sequence of human Thyroid hormone Receptor beta (TRb), THRB (gene 7068) (P10828 whole entry, looked up): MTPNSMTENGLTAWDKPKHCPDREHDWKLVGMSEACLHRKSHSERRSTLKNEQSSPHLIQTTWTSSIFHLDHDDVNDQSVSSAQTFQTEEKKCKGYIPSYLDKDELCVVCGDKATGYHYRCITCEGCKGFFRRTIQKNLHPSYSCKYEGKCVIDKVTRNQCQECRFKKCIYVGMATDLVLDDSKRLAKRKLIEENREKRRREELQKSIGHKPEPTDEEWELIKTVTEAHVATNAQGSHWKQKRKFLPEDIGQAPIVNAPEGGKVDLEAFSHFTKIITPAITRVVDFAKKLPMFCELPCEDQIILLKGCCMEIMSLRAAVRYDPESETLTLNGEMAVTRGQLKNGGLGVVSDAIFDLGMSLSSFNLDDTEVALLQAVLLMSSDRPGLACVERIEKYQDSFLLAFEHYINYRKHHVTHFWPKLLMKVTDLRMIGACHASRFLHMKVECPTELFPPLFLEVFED
# Sequence of human Thyroid hormone Receptor alpha (TRa), THRA (gene 7067) (P10827 whole entry, looked up): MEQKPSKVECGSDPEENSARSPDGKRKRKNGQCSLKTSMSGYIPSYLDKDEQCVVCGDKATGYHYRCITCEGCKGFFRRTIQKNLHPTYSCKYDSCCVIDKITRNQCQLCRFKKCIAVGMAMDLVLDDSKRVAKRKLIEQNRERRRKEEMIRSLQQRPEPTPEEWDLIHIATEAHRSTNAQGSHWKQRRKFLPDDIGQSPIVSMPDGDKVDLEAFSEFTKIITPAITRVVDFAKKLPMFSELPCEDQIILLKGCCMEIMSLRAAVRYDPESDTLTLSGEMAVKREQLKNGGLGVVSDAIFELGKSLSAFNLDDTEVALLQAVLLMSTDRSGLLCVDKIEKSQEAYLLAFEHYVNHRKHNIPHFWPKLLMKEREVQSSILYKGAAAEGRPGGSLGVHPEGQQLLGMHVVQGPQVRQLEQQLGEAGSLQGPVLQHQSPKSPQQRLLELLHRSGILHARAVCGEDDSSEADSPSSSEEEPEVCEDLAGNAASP
structure (smiles),measurement,setting,value
CCCCCCCCCCCCN,outcome,[1],inactive
CC1CC(OC(=O)c2ccccc2O)CC(C)(C)C1 (centres undefined),outcome,[2],inactive
same,outcome,[3],inactive
same,outcome,[4],inactive
same,outcome,[5],inactive
CN(C)C(=N)N=C(N)N,outcome,[1],inactive
same,outcome,[6],inactive
CCCCCCCCCCCCCOS(=O)(=O)O,outcome,[7],inactive
same,outcome,[8],inactive
O=c1cc(-c2ccccc2)oc2cc(O)cc(O)c12,outcome,[9],inactive
same,AC50,[10],10.9 µM (active) and 7.51 µM (active)
same,AC50,[1],26.2 µM (active) and 1.8 µM (active)
same,AC50,[6],100 µM (active)
same,outcome,[6],inactive
same,outcome,[7],inactive
same,outcome,[8],inactive
c1ccc(CCCc2ccccn2)cc1,outcome,[7],inactive
same,outcome,[8],inactive
CC(C)=CCC[C@](C)(O)[C@@H]1CC=C(C)CC1,outcome,[8],inactive
CN(CCOc1ccc(CC2SC(=O)NC2=O)cc1)c1ccccn1 (centres undefined),outcome,[1],inactive
CCN(CC)c1ccc2c(-c3ccccc3C(=O)O)c3ccc(=[N+](CC)CC)cc-3oc2c1,outcome,[7],inactive
same,AC50,[8],13.3 µM (active)
Cc1ccc(S)cc1,outcome,[7],inactive
same,outcome,[8],inactive
CCN(CC)CCOC(=O)c1ccc(N)cc1,outcome,[7],inactive
same,outcome,[8],inactive
Cc1ccc(C(C)C)cc1O,outcome,[2],inactive
same,outcome,[3],inactive
same,AC50,[4],33 µM (active)
same,outcome,[5],inactive
CSc1nc(NC2CC2)nc(NC(C)(C)C)n1,AC50,[7],10 µM (active)
same,outcome,[8],inactive
COc1cc(C(C)(C)C)c(O)c(C(C)(C)C)c1,outcome,[7],inactive
same,outcome,[8],inactive
CC(C)=CCCC(C)=CCCC(C)=CCO,outcome,[7],inactive
same,outcome,[8],inactive
O=C1c2ccccc2C(=O)N1SC1CCCCC1,outcome,[7],inactive
same,AC50,[8],79.4 µM (active)
BrC1CCC(Br)C(Br)CCC(Br)C(Br)CCC1Br (centres undefined),outcome,[7],inactive
same,outcome,[8],inactive
c1ccc2[nH]ccc2c1,outcome,[7],inactive
CCCCCCCCC,outcome,[7],inactive
same,outcome,[8],inactive
Cc1ccc(O)c(C(C)(C)C)c1,outcome,[7],inactive
same,outcome,[8],inactive
CCCCCCCCCCCCCCCCCC(=O)OCC(CC)CCCC (centres undefined),outcome,[7],inactive
same,outcome,[8],inactive
O=C(Oc1ccccc1)c1ccc(O)cc1,outcome,[10],inactive
same,AC50,[1],166 µM (active)
same,outcome,[1],inactive
same,outcome,[6],inactive
same,outcome,[8],inactive
CC(C)C[C@H]1C(=O)N2CCC[C@H]2[C@]2(O)O[C@](NC(=O)[C@@H]3C=C4c5cccc6[nH]c(Br)c(c56)C[C@H]4N(C)C3)(C(C)C)C(=O)N12,outcome,[7],inactive
same,outcome,[8],inactive
